Source: PubChem BioAssay (NCI)
The panel holds about 83,000 compounds, 20% with a hit somewhere; the sample as a whole holds those more often.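 96-well plates, one dose, 48 hours. Percent growth reported; active if below 10.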 Active and inactive are the calls of the source.

Tests used:
Assay in all cases: NCI-60 one-dose screen, 48 h (100 = growth as untreated, 0 = no growth, -100 = all killed)
Settings in all cases: 10 µM unless noted
[1] = tested on: NCI-H23 lung
[2] = tested on: NCI-H226 lung
[3] = tested on: NCI-H322M lung
[4] = tested on: HOP-62 NSCLC
[5] = tested on: NCI-H460 lung
[6] = tested on: NCI-H522 lung
[7] = tested on: A549/ATCC NSCLC
[8] = tested on: 786-0 renal
[9] = tested on: COLO 205 colon
[10] = tested on: DU-145 prostate
[11] = tested on: K-562 leukemia
[12] = tested on: MALME-3M melanoma
[13] = tested on: MDA-MB-231 breast
[14] = tested on: RXF 393 renal
[15] = tested on: SF-268 CNS
[16] = tested on: SF-295 CNS
[17] = tested on: SF-539 CNS
[18] = tested on: UACC-257 melanoma
[19] = tested on: M14 melanoma
[20] = tested on: HCT-15 colon

Measured: growth

COc1ccc2[nH]c(-c3ccccc3)cc2c1
inactive: [1] 98.9% | [2] 96.5% | [3] 120% | [4] 115% | [5] 111% | [6] 74.1% | [7] 96.2% | [8] 103% | [9] 110% | [10] 101% | [11] 76.5% | [12] 122% | [13] 90% | [14] 100% | [15] 110% | [16] 105% | [17] 103% | [18] 87.5% | [19] 112% | [20] 97%

CCOC(=O)c1c(NC(=O)C2CCCCC2C(=O)O)sc2c1CCCC2 (stereo unspecified)
inactive: [1] 99.4% | [2] 95.5% | [3] 86.4% | [4] 104% | [5] 109% | [6] 94% | [7] 97.6% | [8] 106% | [9] 114% | [10] 108% | [11] 102% | [12] 109% | [13] 105% | [14] 114% | [15] 105% | [16] 96.3% | [17] 102% | [18] 92.1% | [19] 106% | [20] 106%

COc1ccc(-c2cncn2-c2ccc(-c3nc4cc(OC)c(OC)c(OC)c4s3)cc2)cc1N
inactive: [1] 72.9% | [2] 64.5% | [3] 84.1% | [4] 101% | [5] 51.4% | [6] 46% | [7] 47.9% | [8] 55.2% | [9] 46.2% | [10] 92.6% | [11] 41% | [12] 57.9% | [13] 76.4% | [14] 75.8% | [15] 93.1% | [16] 50% | [17] 87.8% | [18] 71.6% | [19] 46.5% | [20] 42.1%

O=C1C(=O)c2ccc(Br)cc2-c2cc(Br)ccc21
inactive: [1] 42% | [2] 88.6% | [3] 91.2% | [4] 76.3% | [5] 78.8% | [7] 89.7% | [8] 50.9% | [9] 119% | [10] 68.4% | [12] 70.4% | [14] 26.1% | [15] 22.4% | [16] 78.1% | [17] 117% | [18] 76.8% | [19] 68% | [20] 50.2%
active: [6] 0.737% | [11] 4.69% | [13] -23.4%

COc1ccc(OC)c2c1[nH]c(=O)c1c3ccccc3cn21
active: [1] -25.8% | [3] -70.7% | [4] -33.6% | [5] -61.2% | [6] -50.4% | [7] -73.2% | [8] -86.3% | [9] -91.1% | [10] -65% | [12] -89.4% | [13] -89.2% | [14] -79.9% | [15] -64.9% | [16] -76.7% | [17] -98.5% | [18] -75.5% | [19] -54.3%
inactive: [2] 48.4% | [11] 11.2%

O=C(NCCc1ccccc1)C1CCC(=O)N1Cc1ccc(Br)cc1 (stereo unspecified)
inactive: [1] 104% | [2] 95.1% | [3] 101% | [4] 93% | [5] 102% | [6] 67.1% | [7] 79.1% | [8] 105% | [9] 108% | [10] 109% | [11] 107% | [12] 96.7% | [13] 114% | [14] 106% | [15] 106% | [16] 106% | [17] 96% | [18] 79.9% | [19] 104% | [20] 108%

CC(C)c1ccc(C(=O)Nc2sc3c(CN(C)C)c(O)ccc3c2C(N)=O)cc1
inactive: [1] 49.1% | [2] 86.9% | [3] 65.5% | [4] 64.4% | [5] 72% | [6] 43.7% | [7] 33% | [8] 49.6% | [9] 47.1% | [10] 51.9% | [12] 63.9% | [13] 38.5% | [14] 12.2% | [15] 69.3% | [16] 61.9% | [17] 40.8% | [19] 18.5%
active: [11] -41.3% | [18] 9.32%

O=C1NCN(CCO)CN1
inactive: [1] 98.6% | [2] 105% | [3] 94.2% | [4] 85.1% | [5] 105% | [6] 103% | [7] 101% | [8] 90.4% | [9] 120% | [10] 117% | [11] 111% | [12] 92.6% | [13] 125% | [14] 107% | [15] 108% | [16] 113% | [17] 93.3% | [18] 96.7% | [19] 96.7% | [20] 109%

COc1ccc2c(c1)C(=O)/C(=C/c1ccc([N+](=O)[O-])s1)O2
inactive: [2] 60% | [3] 11.4% | [4] 35.2% | [8] 28.1% | [10] 43.8%
active: [1] 7.22% | [5] -3.34% | [6] -86.4% | [7] 8.34% | [9] -64.7% | [11] 3.01% | [12] -46.3% | [13] -71.1% | [14] -63% | [15] -72.7% | [16] 5.53% | [17] -46.2% | [18] -0.975% | [19] -20.6%

Oc1ccc(-c2nn(-c3ccccc3)cc2-c2nc3ccccc3s2)cc1
inactive: [1] 89.6% | [2] 85.9% | [3] 97.3% | [4] 104% | [5] 91.3% | [6] 101% | [7] 91.2% | [8] 105% | [9] 106% | [10] 106% | [11] 78.6% | [12] 98.8% | [13] 81.5% | [14] 104% | [15] 97.3% | [16] 106% | [17] 102% | [18] 107% | [19] 101%

CC(C)[C@H]1CC[C@H]2[C@@H](CC[C@H]3[C@](C)(CN)CCC[C@]23C)C1
inactive: [1] 88.4% | [2] 105% | [3] 15.3% | [4] 56.3% | [6] 80% | [7] 87% | [8] 72.9% | [10] 11.2% | [11] 18.7% | [12] 83% | [13] 63.6% | [14] 86.9% | [15] 53.5% | [16] 80.5% | [17] 98.8% | [18] 108% | [19] 93%
active: [5] -66.1% | [9] -82.6%

Cc1nnc(Nc2ccc(NC(=O)Nc3ccc(Cl)cc3)cc2)c2ccccc12
inactive: [1] 48.8% | [2] 71.9% | [3] 47.8% | [5] 26.1% | [6] 30.3% | [7] 26.4% | [9] 28.2% | [10] 57.8% | [13] 23.1% | [15] 48.7% | [17] 16.2% | [18] 73.8% | [19] 37.3%
active: [4] 4.62% | [8] -27.8% | [11] -16.7% | [12] -9.9% | [14] -39.7% | [16] 4.8%

CCOC(=O)/C=C(/C)Sc1cc(O)c2ccccc2c1O
active: [1] -71.4% | [3] -19.9% | [5] -64% | [7] -34.1% | [10] -100% | [12] -90% | [17] 5.78% | [18] 5.04% | [19] -94.6%
inactive: [2] 89.4% | [4] 157% | [6] 12.7% | [8] 159% | [9] 46.6% | [11] 17.6% | [13] 14.7% | [14] 46.1% | [15] 32.8% | [16] 30.2%

COc1cccc2c1C(=O)c1c(O)c3c(c(O)c1C2=O)C[C@@](O)(/C(C)=N/NC(=O)c1cccc([N+](=O)[O-])c1)C[C@@H]3OC1CC(N)C(O)C(C)O1 (stereo partly specified)
active: [1] -33.6% | [2] -67.4% | [3] -3.02% | [4] -23.8% | [5] -38.5% | [6] -61% | [7] -53.4% | [8] -24.6% | [9] -98.1% | [10] -49.7% | [11] -75.7% | [12] -93.6% | [13] -5.42% | [14] -64.9% | [15] -20% | [16] -38.5% | [17] -25.7% | [18] -37.4% | [19] -43.8%

O=[N+]([O-])c1ccc(N/N=C\c2ccccc2[N+](=O)[O-])nc1
inactive: [1] 98.2% | [2] 106% | [3] 105% | [4] 123% | [5] 101% | [6] 97.5% | [7] 92.2% | [8] 104% | [9] 133% | [10] 101% | [11] 94.6% | [12] 117% | [13] 110% | [14] 102% | [15] 107% | [16] 103% | [17] 109% | [18] 119% | [19] 126%

Clc1ccc(CCC(Cn2ccnc2)Sc2c(Cl)cccc2Cl)cc1 (stereo unspecified)
inactive: [1] 42.5% | [2] 90.6% | [3] 81.3% | [4] 83% | [5] 47.3% | [6] 20.3% | [7] 61.2% | [8] 56.4% | [9] 57.7% | [10] 94.2% | [11] 30.5% | [12] 60.3% | [13] 55.5% | [14] 67.4% | [15] 87.1% | [16] 43.4% | [17] 91.5% | [18] 83.4% | [19] 54.9% | [20] 34%
